# Measured values from PubChem BioAssay (NCI).
# Values joined by “and” are separate entries in the source; they are usually repeats but may differ in a detail not shown here. Equal entries are not always repeated. Compounds without any hit were thinned out: in the full panel of roughly 83,000, 20% have a hit.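 In brief: 96-well plates, 48 h treatment, single concentration, percent growth endpoint.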 Values without a mark were called inactive. Active and inactive are the calls of the source. Rule for the calls: active = growth percent below 10; inactive = the rest.
# System: MDA-MB-468 breast
# Test: NCI-60 one-dose screen, 48 h (100 = growth as untreated, 0 = no growth, -100 = all killed)
# Details: 10 µM unless noted
row,Compound,growth
1,COc1cc(C2=N/C(=C\c3cc4ccccc4nc3Oc3ccccc3)C(=O)N2C(=N)N)cc(OC)c1OC,67.9%
2,c1ccc(-c2nc(Nc3nccnn3)c3ccccc3n2)cc1,83.5%
3,Nc1nc(SC/C=C/CCl)c2[nH]cnc2n1,103% and 127%
4,COC(=O)[C@]12CC[C@@H](C)[C@H](C)[C@@H]1C1=CC[C@@H]3[C@@]4(C)C[C@@H](OC(C)=O)[C@H](O)[C@@](C)(CO)[C@@H]4[C@H](O)C[C@@]3(C)[C@]1(C)CC2,-90.6% (active)
5,COc1cc(Cl)cc(-c2nn(C(=O)NS(=O)(=O)c3ccc(Cl)cc3)cc2-c2ccncc2)c1,83.7%
6,C#COc1cccc(Nc2ncnc3cc(NC(=O)[C@H](C)Cl)ccc23)c1,-11.4% [6.25 µM] (active)
7,CCN1CCN(CC(=O)Nc2nc3ccc(NCc4ccc(Br)cc4)cc3s2)CC1,61.1%
8,Cc1ccc(N2C(=O)CCC2=O)cc1,103%
9,COc1cc(CNC(=O)Cc2ccccc2[N+](=O)[O-])ccc1OCC(=O)NO,98.7%
10,CCNC1(NC#N)CCCCC1,101%
11,O=C1/C(=C/C=C/c2ccco2)SC(=S)N1c1ccccc1,-9.4% (active)
12,O=C1/C(=C/c2ccc(Oc3ccccc3)cc2)N=C(c2ccccc2)N1CCc1cccs1,108%
13,O=C1SCN(Cc2ccccc2)CN1Cc1ccccc1,24.8%
14,COc1ccc(Cl)cc1NC(N)=S,101%
15,COc1cc([C@H](C)c2ccc3ccccc3c2)cc(OC)c1OC,47.3%
